Sampled rows, rich in hits. Any-hit rate of the full collection: about 3.4%.
IMPase Li cell: IMPase inhibition in cells with lithium potentiation; CHO-M1 cells, IP1 TR-FRET (IP-One), carbachol + lithium; Potency, µM (series often up to 59.4 µM), for inactives: at the top dose activity, negative = IMPase inhibition, actives largely listed as inhibitors; 0.35% of 210,000 active; AID 1457;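 also: IP1 builds up when IMPase is blocked and the TR-FRET signal falls; potency is read from the fitted curve at half-maximal effect; plate controls were basal vehicle for no effect and high inhibitor control for full effect; nearly all actives have a fitted effect of over 50% in size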
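IP1 accumulation measured by competitive TR-FRET in lysed CHO-M1 cells after 30 min compound exposure at 37C, with a small lithium addition to potentiate weak responses. Hill-equation AC50 from ratio and donor-channel data.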
HTT ATP protect: cytoprotection in Huntington HTT-Q103 PC12 cell model; AID 1471; 0.14% of 230,000 active; Potency, µM (doses to about 56.4 µM), inactives show cytoprotection (ATP increase), hits mostly activators; PC12 HTT-Q103 induced, cytoprotection, ATP luminescence, 40 h; also: potency is read from the fitted curve at half-maximal effect; % of control where 0% means no effect; nearly all actives have a fitted effect of over 45% in size
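Quantitative HTS on tebufenozide-induced (100 nM) PC12 cells expressing HTTQ103 exon 1–GFP; compounds tested as a concentration series; survival measured via cellular ATP.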
IMPase inh: cell-permeable inhibitors of inositol monophosphatase (IMPase); 120,000 tested, under 10 active; CHO-M1 cells, IP1 accumulation, HTRF TR-FRET ratio; P97697; AID 901; inhibition (IP1 accumulation), % at 46.1 µM; active = well fitted curve in the direction sought with a large enough effect in the signal ratio, not every such curve was filed as active; inconclusive = small, poorly fitted or top-dose-only effect, or a change in a side signal; inactive = no such curve, though single readings can be large or run the other way; the % refers to the signal ratio;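 also: cells stimulated with carbachol in lithium chloride buffer; plate controls were DMSO basal wells for no effect and reference inhibitor wells for full effect; higher means more IMPase inhibition seen as more IP1 and lower FRET ratio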
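CHO-M1 cells (CHO stably expressing M1 receptor), compound up to 46 uM final, stimulated with carbachol (50 uM as added) in buffer with 50mM LiCl, pH 7.4, 30 min at 37C. Cytosolic IP1 read by TR-FRET; AC50 from Hill fits.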
NPSR antagonist: blocks cAMP signaling of the human neuropeptide S receptor; Q6W5P4; CHO-NPSR cells, cAMP TR-FRET, antagonist mode; Potency, µM (titrated, usually from 38.3 µM), inactives show top-dose activity change, negative = inhibition, most hits filed as inhibitors; 1% of 220,000 active; also: potency is read from the fitted curve at half-maximal effect; % is scaled to controls: 0 for no effect and ±100 for the full control effect; nearly all actives have a fitted effect of over 50% in size
Target sequence (Q6W5P4 whole entry, looked up): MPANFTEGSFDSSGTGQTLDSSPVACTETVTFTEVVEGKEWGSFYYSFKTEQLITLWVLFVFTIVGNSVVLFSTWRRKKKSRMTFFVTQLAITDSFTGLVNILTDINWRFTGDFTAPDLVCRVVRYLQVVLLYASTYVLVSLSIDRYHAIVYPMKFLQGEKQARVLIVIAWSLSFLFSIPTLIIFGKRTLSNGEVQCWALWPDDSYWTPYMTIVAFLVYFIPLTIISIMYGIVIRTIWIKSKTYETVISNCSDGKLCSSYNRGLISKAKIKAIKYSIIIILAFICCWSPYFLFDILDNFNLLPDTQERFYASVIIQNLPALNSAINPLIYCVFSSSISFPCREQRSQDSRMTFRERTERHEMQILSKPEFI
HTT aggregate: inhibitors of mutant huntingtin aggregate formation in PC12 cells | PC12 HttQ103-GFP aggregates, Acumen cytometry, 40 h | Potency, µM (doses to about 46.1 µM), for the others: at the highest dose activity change, negative = inhibition, hits mostly inhibitors | 1.1% of 220,000 active; also: potency is read from the fitted curve at half-maximal effect; % is scaled to controls: 0 for no effect and ±100 for the full control effect; nearly all actives have a fitted effect of over 60% in size
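Aggregate formation scored by laser-scanning cytometer (488 excitation, 500–530 emission) in lysed PC12 cells expressing Q103-GFP after 100 nM tebufenozide induction; library tested in dose series, with ATPLite reagent added in the multiplex.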
PNC assembly inh: inhibitors of perinucleolar compartment assembly; PC3M PTB-GFP, PNC prevalence imaging, 16 h; hits give low values; 3.1% of 140,000 active; activity change (PNC), negative = inhibition, % at 10 µM;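 active = readout at or below -70, meaning at least 70% loss of cells showing the perinucleolar compartment, a nuclear body marking cancer cells; inconclusive = readout between -30 and a set limit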;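 also: plate controls were DMSO wells for no effect and camptothecin positive control wells for full effect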
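Read-out is percentage of cells bearing a perinucleolar compartment, from automated 20x imaging of fixed, Hoechst-stained PC3M PTB-GFP cells. Cells were seeded 4 h, then exposed 16 h to compound (23 nl of library stock) in duplicate plates.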
An asterisk follows results filed as active; u = inconclusive; x = no result given; [ ] = another dose, or the depositor's remark. Unless noted, calls follow the shape of the dose curve; as a rule, active = well fitted curve in the direction sought with a large enough effect; inconclusive = small, poorly fitted or top-dose-only effect, or another doubt; inactive = no such curve, though single readings can be large; an effect the other way counts as inactive or inconclusive.

SMILES	IMPase Li cell	HTT ATP protect	IMPase inh	NPSR antagonist	HTT aggregate	PNC assembly inh
CSc1nc2ccccc2n1Cc1c(Cl)cccc1Cl	52%[38.3 µM]	-29%	15	-14%[46.1 µM]	11µM*	8
COc1cccc(C2C(C(=O)c3cc4cccc(OC)c4o3)=C(O)C(=O)N2c2cc(C)on2)c1OC (stereo not drawn)	10µM*	-10%[0.074 µM]	u	6.3µM*	-4%	13
N#Cc1ccc(NC(=O)COC(=O)CNC(=O)C2CCCCC2)cc1	-7%[38.3 µM]	9%	4	-16%[46.1 µM]	0%[9.22 µM]	-105*
COc1ccc(CSc2nc(C)[nH]c2[N+](=O)[O-])cc1[N+](=O)[O-]	x	0%[10 µM]	x	-12%	-5%[9.22 µM]	x
COc1cccc(/C=N/NC(=O)c2cc(-c3cccn3C)n[nH]2)c1O	3%	-48%[10 µM]	x	-26%	1.8µM*	25
COc1ccc(N2C(=O)CSC2c2cccs2)cc1 (stereo not drawn)	7%	x	x	8%	13%	-114*
COc1ccc(S(=O)(=O)NCCN2CCNC2=O)cc1OC	x	5%[10 µM]	x	-9%	-8%[9.22 µM]	x
CCNC(=S)N(Cc1cc2cccc(C)c2[nH]c1=O)C1CCCC1	-4%	6%[10 µM]	9	-9%	5%	-119*
CC1(C(=O)O)CCC2(C)CCC3(C)C(=CC(=O)C4C5(C)CCC(O)C(C)(C)C5CCC43C)C2C1 (stereo not drawn)	x	-62%	x	x	-8%	x
COc1cccc(/C=N/Nc2nc(Nc3ccccc3)nc(-n3nc(C)cc3C)n2)c1O	33%[38.3 µM]	-98%[10 µM]	9	2.5µM*	1.1µM*	14
O=C(OCC(=O)N1CCCc2ccccc21)c1cncc(Br)c1	x	-8%[10 µM]	-6	-7%[46.1 µM]	26%	-4
O=C(CSc1nnc(COc2cccc3cccnc23)o1)N1CCN(C(=O)c2ccco2)CC1	6%	17%[10 µM]	-3	1%[46.1 µM]	3%	-100*
CC(C)c1nnc(SCC(=O)NCc2ccc3c(c2)OCO3)n1C	7%	-14%[10 µM]	-7	4%[46.1 µM]	-5%	-100*
O=C(O)COc1ccc(/C=N/NC(=O)COc2nsnc2N2CCOCC2)cc1	7%	8%[10 µM]	x	-10%	10%[9.22 µM]	x
CCOc1nnc(C)c2c(C)n(-c3cccc(OC)c3)nc12	-4%[38.3 µM]	17%	-1	8%[46.1 µM]	7%	-106*
Cc1c(C(=O)OCC(C)C)[nH]c2c1C(=O)CC(c1ccco1)C2 (stereo not drawn)	15%	-34%	7	-3%	u	-88*
CS(=O)(=O)c1nc(-c2ccco2)cc(C(F)(F)F)n1	27%[38.3 µM]	-71%	4	10µM*	u	u
O=C(c1ccc(S(=O)(=O)N2CCOCC2)cc1)N(c1cccc(Cl)c1)C1C=CS(=O)(=O)C1 (stereo not drawn)	-2%	-18%	x	9%	4%	x
CCC[C@@H]1C[C@@]1(CCC)C(NC(=O)c1ccccc1)c1cccc(Cl)c1 (stereo partly drawn)	-3%	-50%	x	x	x	x
CCCCCCCCCCCCCCCCCC(=O)NC[C@@H](COP(=O)([O-])OCC[N+](C)(C)C)OCC	x	-21%[1.9 µM]	4	x	x	x
C=CCc1cccc(/C=N/n2cnnc2)c1O	-14%	-5%[10 µM]	-1	-16%[46.1 µM]	-19%	u
CC(=O)NC(=S)Nc1sc2c(c1C(N)=O)CCC(C)C2 (stereo not drawn)	0%	-23%[10 µM]	x	3%	-4%[9.22 µM]	x
Cc1ccc(CNC(=O)[C@H](C)[C@H]2C[C@]2(C)[C@H](NC(=O)OCc2ccccc2)c2ccccc2)c(F)c1F	8%	22%	x	x	x	x
N[C@H](Cc1c[nH]c2ccccc12)C(=O)O	2%	-111%	x	x	32µM*	x
CCSc1nc2c(c(-c3ccc(C)o3)c1C#N)CCCC2	7%	8%[10 µM]	3	-22%[46.1 µM]	-32%	-100*
COc1ccc(OC)c2[nH]c(=O)c(CCNC(C)=O)cc12	5%[38.3 µM]	28%[10 µM]	-7	1%[46.1 µM]	13%	u
O=C(Cc1ccccc1)Nc1ccccc1C(=O)Nc1ccccc1	17%	x	x	-13%	-26%	-120*
CCCn1c(-c2cccc([N+](=O)[O-])c2)nc2c1c(=O)[nH]c(=O)n2Cc1ccccc1	-2%	5%[1.9 µM]	7	-25%	4%	-21
COc1ccc(CCN2C(=O)CSC2=Nc2ccc(C(C)C)cc2)cc1OC	x	41%[10 µM]	x	u	11%[9.22 µM]	x

Screening results as filed in PubChem.
